Cytotoxicity call data for 66 compounds are collected here from the antibiotic and cytotoxicity screens of Wong et al. (2023).

In all, about 39,000 compounds went through this assay and about 1,500 (3.8%) were called active. Many of the other results were omitted from the sample, so actives are more common in it than they were.

The test system of this assay is HSkMC (human skeletal muscle cells). Nature of the assay: cytotoxicity call (relative viability < 0.9). The following applies: 10 µM.
Consider `FC(F)(F)c1ccccc1/N=C1\CCCc2ccccc21`, for which the cytotoxicity call was “inactive”.

As for `O=C1CN(S(=O)(=O)Cc2ccccc2)C[C@@H]2[C@H](c3ccc(C#Cc4cccc(F)c4)cc3)[C@@H](CO)N12`, the cytotoxicity call is “inactive”.

As for `CC(C)NC(=O)Nc1cccc2c1O[C@H](CN(C)Cc1ccc(-c3ccccc3)cc1)[C@H](C)CN([C@@H](C)CO)C2=O`, the cytotoxicity call was “inactive”.

In the case of `O=C(O)c1ccnc2nc[nH]c12`, the cytotoxicity call was “inactive”.

On to `CO[C@@H]1CN(C)C(=O)c2ccc(NC(=O)NC(C)C)cc2OC[C@@H](C)N(Cc2ccc(-c3ccccn3)cc2)C[C@H]1C`, for which the cytotoxicity call was “inactive”.

Consider `COc1cccc(S(=O)(=O)N(C)C[C@@H]2Oc3ncc(C#CCN(C)C)cc3C(=O)N([C@@H](C)CO)C[C@@H]2C)c1`, for which the cytotoxicity call was “inactive”.

Regarding `Fc1cccc(-c2csc(COc3ccccc3Cl)n2)c1`, the cytotoxicity call is “inactive”.

On to `C[C@@H]1CN([C@@H](C)CO)C(=O)c2cc(C#CC3(O)CCCC3)cnc2O[C@@H]1CN(C)C(=O)Cc1ccccc1`, for which the cytotoxicity call was “inactive”.

Turning to `CC(C)=CCc1c(O)cc2oc(C)cc(=O)c2c1O`, the cytotoxicity call is “inactive”.

For `Cc1ccc(-c2ccc3c(c2)O[C@H](CN(C)C(=O)Nc2ccc(C(F)(F)F)cc2)[C@H](C)CN([C@@H](C)CO)S3(=O)=O)cc1`, the cytotoxicity call was “inactive”.

On to `C[C@H]1CN([C@@H](C)CO)C(=O)Cc2cc(NC(=O)Nc3ccc(C(F)(F)F)cc3)ccc2O[C@H]1CN(C)Cc1ccncc1`, for which the cytotoxicity call was “inactive”.

With `Cc1noc(C)c1NC(=O)N(C)C[C@@H]1Oc2ccc(NC(=O)c3ccncc3)cc2CC(=O)N([C@H](C)CO)C[C@H]1C`, the cytotoxicity call was “inactive”.

Turning to `C[C@H](CO)N1C[C@H](C)[C@H](CN(C)Cc2ccc(Oc3ccccc3)cc2)Oc2ccc(NS(=O)(=O)c3ccc(F)cc3)cc2CC1=O`, the cytotoxicity call was “active”.

Turning to `COc1ccc(C#Cc2cnc3c(c2)C(=O)N([C@H](C)CO)C[C@@H](C)[C@@H](CN(C)C(=O)CC2CC2)O3)cc1`, the cytotoxicity call was “inactive”.

For the compound `O=C(O)[C@H](O)c1ccc(F)cc1`, the cytotoxicity call is “inactive”.

As to `Cc1noc(C)c1S(=O)(=O)N(C)C[C@H]1Oc2ccc(NC(=O)Cn3cnnn3)cc2C(=O)N([C@@H](C)CO)C[C@H]1C`, the cytotoxicity call is “inactive”.

With `C[C@@H]1CN([C@H](C)CO)C(=O)c2c(c3ccccc3n2C)-c2ccccc2CO[C@@H]1CN(C)C(=O)Nc1cccc(Cl)c1Cl`, the cytotoxicity call was “active”.

As to `COc1ccc(S(=O)(=O)Nc2ccc3c(c2)C(=O)N([C@H](C)CO)C[C@H](C)[C@@H](CN(C)Cc2ccc(Oc4ccccc4)cc2)O3)cc1`, the cytotoxicity call was “active”.

Take `C=CCOC(=O)[C@H]1[C@@H]2C(=O)O[C@@H](c3ccccc3)[C@@H](c3ccccc3)N2[C@@H](c2ccc(OCCOC(=O)[C@H]3C[C@H]4C(=O)NCC(=O)N4[C@H]3c3ccc(O)cc3)cc2)[C@]12C(=O)Nc1ccc(I)cc12`: the cytotoxicity call was “inactive”.

`COc1ccc(CN(C)C[C@H]2OCCCC[C@@H](C)Oc3ccc(NC(=O)Nc4cccc5ccccc45)cc3C(=O)N([C@@H](C)CO)C[C@@H]2C)cc1`: the cytotoxicity call is “inactive”.

`C[C@H]1CN([C@@H](C)CO)C(=O)c2cc(NC(=O)Nc3ccc(C(F)(F)F)cc3)ccc2O[C@@H]1CN(C)Cc1ccc2c(c1)OCO2`: the cytotoxicity call is “active”.

With `C[C@@H]1CN([C@@H](C)CO)C(=O)c2cccc(NS(C)(=O)=O)c2O[C@@H]1CN(C)S(=O)(=O)c1cn(C)cn1`, the cytotoxicity call is “inactive”.

For `C[C@@H]1CCCCO[C@@H](CN(C)Cc2ccc(Cl)c(Cl)c2)[C@H](C)CN([C@@H](C)CO)C(=O)c2cc(NS(=O)(=O)c3ccccc3)ccc2O1`, the cytotoxicity call is “active”.

Turning to `O=C(C[C@@H]1C[C@@H]2c3cc(NC(=O)Cc4ccncc4)ccc3O[C@@H]2[C@@H](CO)O1)NCc1cccc(F)c1`, the cytotoxicity call is “inactive”.

`O=C(C[C@@H]1CC[C@@H]2[C@H](COC[C@H](O)CN2S(=O)(=O)c2ccccc2F)O1)N1CCC(Cc2ccccc2)CC1`: the cytotoxicity call was “inactive”.

As to `COc1cc2c(cc1OC)CN(C[C@H]1C[C@H](c3ccccc3)O[C@H](c3ccc(NC(=O)CCCCCCC(=O)NO)cc3)O1)CC2`, the cytotoxicity call is “active”.

Turning to `C[C@H]1CN([C@@H](C)CO)C(=O)c2cc(NC(=O)Nc3ccc(F)cc3)ccc2O[C@H]1CN(C)Cc1ccc(Cl)c(Cl)c1`, the cytotoxicity call is “inactive”.

`C[C@H](CO)N1C[C@H](C)[C@H](CN(C)C(=O)NC2CCCCC2)OCCCC[C@H](C)Oc2ccc(NC(=O)Nc3ccc(C(F)(F)F)cc3)cc2C1=O`: the cytotoxicity call was “inactive”.

For the compound `C[C@H](CO)N1C[C@H](C)[C@H](CN(C)C(=O)Nc2ccc3c(c2)OCO3)Oc2c(NC(=O)Nc3ccc(C(F)(F)F)cc3)cccc2C1=O`, the cytotoxicity call was “inactive”.

Turning to `C[C@H]1CCCCO[C@@H](CN(C)S(=O)(=O)c2cn(C)cn2)[C@@H](C)CN([C@@H](C)CO)C(=O)c2cc(NC(=O)Nc3ccc(C(F)(F)F)cc3)ccc2O1`, the cytotoxicity call is “active”.

For the compound `C[C@@H]1CN([C@@H](C)CO)C(=O)c2cc(NC(=O)Nc3ccc4c(c3)OCO4)ccc2O[C@H]1CN(C)Cc1ccc(C(F)(F)F)cc1`, the cytotoxicity call was “active”.

For the compound `C[C@@H]1CCCCO[C@H](CN(C)C(=O)Nc2ccc(C(F)(F)F)cc2)[C@@H](C)CN([C@@H](C)CO)C(=O)c2cc(NS(=O)(=O)c3ccc(Cl)cc3)ccc2O1`, the cytotoxicity call was “active”.

Regarding `C[C@H](CO)N1C[C@H](C)[C@@H](CN(C)C(=O)Nc2ccccc2)OCCCC[C@H](C)Oc2ccc(NC(=O)Nc3ccc(F)cc3)cc2C1=O`, the cytotoxicity call was “inactive”.

As for `CC[C@@H]1/C=C(\C)C[C@H](C)C[C@H](OC)[C@H]2O[C@@](O)(C(=O)C(=O)N3CCCC[C@H]3C(=O)O[C@H](/C(C)=C/[C@@H]3CC[C@H](Cl)[C@H](OC)C3)[C@H](C)[C@@H](O)CC1=O)[C@H](C)C[C@@H]2OC`, the cytotoxicity call was “inactive”.

Regarding `COC1C(O)CC(=O)OC(C)CC=CC=CC(O)C(C)CC(CC=O)C1OC1OC(C)C(OC2CC(C)(O)C(OC(=O)CC(C)C)C(C)O2)C(N(C)C)C1O` (stereo not drawn) [KITASAMYCINS [A1 shown] ], the cytotoxicity call was “inactive”.

Take `COc1ccc(C#Cc2ccc([C@@H]3[C@H](CO)N4CCCCN(S(=O)(=O)c5cn(C)cn5)C[C@@H]34)cc2)cc1`: the cytotoxicity call was “inactive”.

On to `CS(=O)(=O)O.Oc1ccc(C2CNCCc3c2cc(O)c(O)c3Cl)cc1` (stereo not drawn), for which the cytotoxicity call is “inactive”.

Consider `COc1ccc(NC(=O)Nc2ccc3c(c2)C(=O)N([C@H](C)CO)C[C@H](C)[C@@H](CN(C)Cc2ccc(Cl)c(Cl)c2)OCCCC[C@H](C)O3)cc1`, for which the cytotoxicity call is “inactive”.

With `O=C(N[C@@H](c1ccc(-c2ccccc2)cc1)c1cnccn1)C1CCN(CCOc2ccc(F)cc2)CC1`, the cytotoxicity call is “inactive”.

`C[C@@H]1CN([C@H](C)CO)C(=O)Cc2cc(NC(=O)Nc3ccc(F)cc3)ccc2O[C@@H]1CN(C)Cc1ccc(Cl)c(Cl)c1`: the cytotoxicity call is “active”.

Turning to `C[C@@H]1CN([C@@H](C)CO)C(=O)Cc2cc(NS(=O)(=O)c3ccc(F)cc3)ccc2O[C@@H]1CN(C)Cc1ccc(-c2ccccc2)cc1`, the cytotoxicity call is “active”.

As to `CC(/C=C/C(=O)NO)=C\c1cccc(OC[C@@H]2[C@H]3C[C@H]4c5[nH]c6ccccc6c5CCN4C[C@@H]3CC[C@@H]2O)c1`, the cytotoxicity call is “inactive”.

On to `C[C@@H]1CN([C@H](C)CO)C(=O)CCCn2cc(nn2)CO[C@H]1CN(C)C(=O)Nc1ccnc(N2CCOCC2)c1`, for which the cytotoxicity call is “inactive”.

Regarding `C[C@@H]1CN([C@@H](C)CO)C(=O)c2cc(NC(=O)C3CC3)ccc2O[C@@H]1CN(C)S(=O)(=O)c1ccc(F)cc1`, the cytotoxicity call was “inactive”.

As to `COc1ccc(S(=O)(=O)Nc2ccc3c(c2)CC(=O)N([C@H](C)CO)C[C@H](C)[C@H](CN(C)Cc2ccc(-c4ccccc4)cc2)O3)cc1`, the cytotoxicity call is “inactive”.

In the case of `Cc1noc(C)c1S(=O)(=O)Nc1ccc2c(c1)C(=O)N([C@@H](C)CO)C[C@H](C)[C@H](CN(C)Cc1ccccc1)O2`, the cytotoxicity call is “inactive”.

Turning to `C[C@H]1CN([C@@H](C)CO)C(=O)Cc2cc(NC(=O)Nc3ccccc3)ccc2O[C@H]1CN(C)Cc1ccc(C(F)(F)F)cc1`, the cytotoxicity call was “active”.

Consider `Cc1cn(-c2cc(NC(=O)c3ccc(C)c(Nc4nccc(-c5cccnc5)n4)c3)cc(C(F)(F)F)c2)cn1`, for which the cytotoxicity call is “active”.

In the case of `COc1cccc(NC(=O)N(C)C[C@H]2OCc3ccccc3-c3c(n(C)c4ccccc34)C(=O)N([C@@H](C)CO)C[C@H]2C)c1`, the cytotoxicity call is “inactive”.

As for `O=C(NO)c1cccc(C(=O)N/N=C/[C@@H](O)[C@@H](O)[C@H](O)[C@H](O)CO)c1`, the cytotoxicity call was “inactive”.

On to `C[C@@H]1CN([C@H](C)CO)C(=O)Cc2cc(NS(=O)(=O)c3ccccc3)ccc2O[C@@H]1CN(C)Cc1ccc2c(c1)OCO2`, for which the cytotoxicity call was “inactive”.

`C[C@H]1CN([C@@H](C)CO)C(=O)c2cc(NC(=O)Nc3ccccc3)ccc2O[C@H]1CN(C)Cc1ccc(Oc2ccccc2)cc1`: the cytotoxicity call is “inactive”.

In the case of `Cc1noc(C)c1NC(=O)N(C)C[C@@H]1OCCCC[C@@H](C)Oc2ccc(NC(=O)Nc3ccccc3)cc2C(=O)N([C@@H](C)CO)C[C@@H]1C`, the cytotoxicity call was “inactive”.

For `C[C@H](CO)N1C[C@H](C)[C@@H](CN(C)C(=O)Nc2cccc3ccccc23)Oc2ccc(NC(=O)Nc3cccc4ccccc34)cc2C1=O`, the cytotoxicity call was “inactive”.

For `COCCOC(=O)N1C(=O)[C@@]2(c3cc(C#Cc4ccc(OC)cc4)ccc31)[C@H](c1ccc(O)cc1)N1[C@H](c3ccccc3)[C@H](c3ccccc3)OC(=O)[C@H]1[C@@H]2C(=O)NC[C@H](O)c1ccccc1`, the cytotoxicity call is “inactive”.

On to `C[C@H]1CN([C@@H](C)CO)C(=O)Cc2cc(NC(=O)Nc3ccc(C(F)(F)F)cc3)ccc2O[C@H]1CN(C)CC1CCCCC1`, for which the cytotoxicity call was “active”.

For the compound `COC(=O)CN1C(=O)COc2ccc(C)cc21`, the cytotoxicity call was “inactive”.

Consider `CC(C)NC(=O)Nc1ccc2c(c1)C(=O)N([C@@H](C)CO)C[C@@H](C)[C@H](CN(C)CC1CCCCC1)OCCCC[C@@H](C)O2`, for which the cytotoxicity call was “inactive”.

In the case of `Cc1noc(C)c1NC(=O)Nc1ccc2c(c1)C(=O)N([C@@H](C)CO)C[C@@H](C)[C@H](CN(C)Cc1ccc(C(F)(F)F)cc1)O2`, the cytotoxicity call was “inactive”.

`COc1ccc([Si](C)(C)[C@H]2[C@H](CCO)O[C@@]3(C(=O)N(Cc4cccc(N5C(=O)c6cccc7cccc5c67)c4)c4ccccc43)[C@@H]2C)cc1`: the cytotoxicity call was “inactive”.

With `COc1ccccc1C#Cc1ccc2c(c1)O[C@H](CN(C)Cc1cncnc1)[C@@H](C)CN([C@H](C)CO)S2(=O)=O`, the cytotoxicity call is “inactive”.

`O=C(O)[C@H]1CCCNC1`: the cytotoxicity call is “inactive”.

With `COc1ccc(-c2ccc3c(c2)O[C@H](CN(C)CC2CCOCC2)[C@H](C)CN([C@H](C)CO)S3(=O)=O)cc1`, the cytotoxicity call is “inactive”.

On to `COc1ccc(S(=O)(=O)N(C)C[C@H]2Oc3ncc(C#CC4(O)CCCC4)cc3C(=O)N([C@H](C)CO)C[C@H]2C)cc1`, for which the cytotoxicity call is “inactive”.

With `CN(C)Cc1ccc([C@@H](N)c2ccncc2)cc1`, the cytotoxicity call is “inactive”.

In the case of `C[C@@H]1CCCCO[C@@H](CN(C)S(C)(=O)=O)[C@H](C)CN([C@@H](C)CO)C(=O)c2cc(NC(=O)CCCN(C)C)ccc2O1`, the cytotoxicity call is “inactive”.
